PubChem BioAssay (Tox21)
Values joined by “and” are separate entries in the source; they are usually repeats but may differ in a detail not shown here. Equal values may be shown once. Results filed as inconclusive are left out. Where a call stands in place of a potency, no number is given. A structure can be active in one record and inactive in another. Active and inactive are the calls of the source. Unless noted, the call rests on the fitted dose curve.

Assays:
[1] = Nuclear factor erythroid 2-related factor 2/antioxidant responsive element (Nrf2/ARE) small molecule agonists: qHTS cell viability counter screen in human keratinocytes (AID 1919968; active means well fitted curve in the direction sought with a large enough effect in the repeat runs; an effect the other way counts as inactive or inconclusive; further: nearly all actives have a fitted effect of over 55% in size)
Procedure, shortened: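 HaCaT ARE reporter line, 1,500 cells/well; 5 h settle, 37 C/5% CO2; cpd in DMSO pinned; 23 h exposure; CellTiter-Fluor, 1 h; fluorescence.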

[2] = Nuclear factor erythroid 2-related factor 2/antioxidant responsive element (Nrf2/ARE) small molecule agonists: luciferase reporter gene qHTS assay in human keratinocytes (AID 1919969); further: nearly all actives have a fitted effect of over 35% in size
[3] = biological target: Gonadotropin-releasing hormone receptor (Homo sapiens) (UniProt P30968); assay: Human gonadotropin-releasing hormone receptor (GnRHR) small molecule agonists, calcium flux assay in GnRHR-HEK293 cells (AID 1920063); further: nearly all actives have a fitted effect of over 35% in size
Procedure, shortened: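 GnRHR-HEK293, 1500 cells/well, 18 h 37 C/5% CO2; Ca dye 1 h 37 C; cpd pinned (DMSO), agonist mode; kinetic FL 480/540, 3 min, 1 s reads; 15 conc, n=3.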

[4] = biological target: KiSS-1 receptor (Homo sapiens) (UniProt Q969F8); assay: Human kisspeptin (KISS1R) small molecule agonists, calcium flux assay in KISS1R-HEK293 cells (AID 1920064; active means well fitted curve in the direction sought with a large enough effect in the repeat runs; an effect the other way counts as inactive or inconclusive)
Procedure, shortened: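 Stable human KISS1R HEK293 line; 18 h plating, 37 C/5% CO2; calcium dye 1 h 37 C; compound pin transfer; kinetic fluorescence Ex/Em 480/540, 3 min.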

[5] = G protein-coupled receptor (GPCR) small molecule agonists, calcium flux assay: HEK293 wild type cell line counter screen (AID 1920065)
Procedure, shortened: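 Kinetic fluorescence at Ex/Em 480/540, recorded every second over 3 min, served as the read-out after compound addition. Each compound was tested at 15 concentrations in triplicate on cells pre-loaded with calcium dye for 1 h.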

[6] = p53 small molecule agonists, cell-based qHTS assay with human liver microsomes: qHTS cell viability counter screen (AID 1963579); further: nearly all actives have a fitted effect of over 45% in size
Procedure, shortened: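 Seed p53RE-bla cells at 4,000 per well; incubate 5 h at 37 C; add compound, human liver microsomes and NADPH; incubate 16 h at 37 C; add CellTiter-Glo; after 30 min at room temperature, read luminescence.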

[7] = p53 small molecule agonists, cell-based qHTS assay with rat liver microsomes: qHTS cell viability counter screen (AID 1963580); further: nearly all actives have a fitted effect of over 45% in size
Procedure, shortened: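 Intracellular ATP, by CellTiter-Glo luminescence, defines viability. HCT-116 p53RE-bla cells, 4,000 per well, were compound-treated in the presence of rat liver microsomes and NADPH for 16 h at 37 C.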

[8] = biological target: 5-hydroxytryptamine receptor 2A (Homo sapiens) (UniProt P28223); assay: 5-hydroxytryptamine receptor 2A (HTR2A) small molecule antagonists, cell-based qHTS assay (AID 1963586); further: nearly all actives have a fitted effect of over 45% in size; further: potency means the concentration at half of the fitted maximal effect
Procedure, shortened: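 Antagonist-mode intracellular calcium assay: DOI (4 nM) added after 5 min compound pre-incubation at room temperature to dye-loaded HTR2A-CHO cells. Fluorescence followed for 3 min, sampled every second.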

[9] = biological target: Muscarinic acetylcholine receptor M1 (Homo sapiens) (UniProt P11229); assay: Cholinergic receptor muscarinic 1 (CHRM1) small molecule antagonists, cell-based qHTS assay (AID 1963588); further: nearly all actives have a fitted effect of over 40% in size
Procedure, shortened: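 CHRM1-CHO calcium-flux assay, antagonist mode. Cells were seeded 18 h, dye-loaded 1 h at 37 C and given compound for 5 min at RT, then acetylcholine was added at 50nM. FDSS fluorescence was read 3 min; 15 concentrations, three runs.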

[10] = biological target: Muscarinic acetylcholine receptor M1 (Homo sapiens) (UniProt P11229); assay: Cholinergic receptor muscarinic 1 (CHRM1) small molecule agonists, cell-based qHTS assay (AID 1963589); further: nearly all actives have a fitted effect of over 35% in size
Procedure, shortened: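 Human M1 in stable CHO line; 18 h plating, 1 h dye load 37 C; cpd added (agonist mode); Ca2+ fluorescence kinetic read, 1 s intervals; 15 conc, 3 runs.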

[11] = cAMP Responsive Elements (CRE) small molecule agonists, cell-based qHTS assay (AID 1963590)
Procedure, shortened: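 HEK 293T CRE-bla, 2,000 cells/well, 18 h preincubation 37 C/5% CO2; cpds (DMSO) pinned, 3 h; LiveBLAzer B/G FRET substrate, 2 h RT.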

[12] = biological target: Beta-2 adrenergic receptor (Homo sapiens) (UniProt P07550); assay: Adrenergic beta2 receptor (ADRB2) small molecule antagonists, cell-based qHTS assay (AID 1963592); further: series mostly up to about 92 µM; nearly all actives have a fitted effect of over 50% in size
Procedure, shortened: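 Cells (CHO, stable ADRB2 overexpression) incubated 18-20hr at 37C; compounds added from DMSO; agonist mix (1nM isoproterenol, 100uM IBMX, 25uM Ro-20-1724) added; 0.5hr RT; d2-cAMP and anti-cAMP-cryptate added; 1hr RT; 665/615 nm read.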

[13] = biological target: Beta-2 adrenergic receptor (Homo sapiens) (UniProt P07550); assay: Adrenergic beta2 receptor (ADRB2) small molecule agonists, cell-based qHTS assay (AID 1963593);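 further: CHO cells stably overexpressing human ADRB2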
Procedure, shortened: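 CHO cells stably over-expressing ADRB2 were plated overnight at 37C, then dosed with compounds plus a stimulation mix containing 100uM IBMX and 25uM Ro-20-1724 for 0.5hr at room temperature. cAMP was measured by HTRF competition, 1hr.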

[14] = biological target: D(2) dopamine receptor (Homo sapiens) (UniProt P14416); assay: Dopamine D2 receptor (DRD2) small molecule agonists, cell-based qHTS assay (AID 1963594); further: nearly all actives have a fitted effect of over 35% in size
Procedure, shortened: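 cAMP accumulation in DRD2-HEK293 cells measured by HTRF after 1 h detection; compounds added 10 min before NKH477 (200nM […]) forskolin-analogue stimulation, 30 min at room temperature, with Ro20-1724 present at 0.1 mM final.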

[15] = biological target: D(2) dopamine receptor (Homo sapiens) (UniProt P14416); assay: Dopamine D2 receptor (DRD2) small molecule antagonists, cell-based qHTS assay (AID 1963595; active means well fitted inhibition curve with a large enough effect in the signal ratio in the repeat runs, with a control signal flat; the % refers to the signal ratio)
Procedure, shortened: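 HEK293 cells stably expressing DRD2 were preincubated with 0.1 mM Ro20-1724, then with compound for 10 min at room temperature. Cells were stimulated with 200 nM NKH477 plus 12 nM quinpirole for 30 min, and cAMP was read by HTRF.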

[16] = p53 small molecule agonists, cell-based qHTS assay with rat liver microsomes (AID 1963578)
Procedure, shortened: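 Fluorescence from a beta-lactamase reporter under a p53 response element was measured after cells had been incubated 16 h at 37 C with test compound and rat liver microsomes plus NADPH (0.5 mg/mL final each).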

[17] = p53 small molecule agonists, cell-based qHTS assay: qHTS cell viability counter screen (AID 1963581); further: nearly all actives have a fitted effect of over 45% in size
Procedure, shortened: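 HCT-116 p53RE-bla cells, 4,000/well, plated 5 h before compound pin transfer; 16 h at 37 C; bla substrate 2 h RT; then CellTiter-Glo, 30 min RT, luminescence.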

[18] = p53 small molecule agonists, cell-based qHTS assay (AID 1963582; active means well fitted activation curve with a large enough effect in the signal ratio in the repeat runs, not every such curve was filed as active; the % refers to the signal ratio)
Procedure, shortened: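 Reporter line: p53RE-bla. Pre-incubation 5 h, 37 C, 5% CO2; compound (DMSO, pin tool) 16 h, 37 C; B/G FRET substrate 2 h RT; fluorescence intensity read.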

[19] = biological target: 5-hydroxytryptamine receptor 2A (Homo sapiens) (UniProt P28223); assay: 5-hydroxytryptamine receptor 2A (HTR2A) small molecule agonists, cell-based qHTS assay (AID 1963587); further: nearly all actives have a fitted effect of over 30% in size
Procedure, shortened: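 Kinetic calcium-flux fluorescence (2 min, 1 sec intervals) after compound addition in agonist mode. HTR2A-CHO cells were cultured 18 h, then dye-loaded 1 h at 37 C.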

[20] = cAMP Responsive Elements (CRE) small molecule antagonists, cell-based qHTS assay (AID 1963591; active means well fitted inhibition curve with a large enough effect in the signal ratio in the repeat runs, not every such curve was filed as active; the % refers to the signal ratio)
Procedure, shortened: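 Beta-lactamase reporter read by FRET substrate (LiveBLAzer B/G) after 2 h at room temperature. CRE-bla HEK293T cells had received compound plus 0.25 uM (final) NKH477 for 3 h at 37 °C.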

Chain of D(2) dopamine receptor (Homo sapiens) (P14416 whole entry, looked up): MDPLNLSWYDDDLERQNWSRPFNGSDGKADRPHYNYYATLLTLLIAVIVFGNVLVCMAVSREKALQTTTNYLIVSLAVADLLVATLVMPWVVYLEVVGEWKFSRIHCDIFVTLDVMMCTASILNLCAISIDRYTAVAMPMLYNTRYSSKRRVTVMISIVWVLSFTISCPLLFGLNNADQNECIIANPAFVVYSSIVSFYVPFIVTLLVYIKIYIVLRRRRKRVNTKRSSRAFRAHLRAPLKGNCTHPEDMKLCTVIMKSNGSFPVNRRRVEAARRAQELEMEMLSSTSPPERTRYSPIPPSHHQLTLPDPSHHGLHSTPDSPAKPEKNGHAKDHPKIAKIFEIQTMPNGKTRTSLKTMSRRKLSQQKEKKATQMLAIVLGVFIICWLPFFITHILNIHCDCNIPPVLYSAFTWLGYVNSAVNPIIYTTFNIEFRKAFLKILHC
Chain of KiSS-1 receptor (Homo sapiens) (Q969F8 whole entry, looked up): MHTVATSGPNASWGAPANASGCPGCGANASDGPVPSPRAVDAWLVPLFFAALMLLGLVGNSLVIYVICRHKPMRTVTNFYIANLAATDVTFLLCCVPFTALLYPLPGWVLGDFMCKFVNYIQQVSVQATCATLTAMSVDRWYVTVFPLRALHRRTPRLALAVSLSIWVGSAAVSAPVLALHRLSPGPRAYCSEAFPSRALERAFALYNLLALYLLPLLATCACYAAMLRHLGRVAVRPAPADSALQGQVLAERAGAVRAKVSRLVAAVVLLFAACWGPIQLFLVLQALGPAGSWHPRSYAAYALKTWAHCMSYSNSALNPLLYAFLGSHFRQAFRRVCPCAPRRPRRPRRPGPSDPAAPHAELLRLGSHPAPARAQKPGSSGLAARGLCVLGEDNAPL
Chain of 5-hydroxytryptamine receptor 2A (Homo sapiens) (P28223 whole entry, looked up): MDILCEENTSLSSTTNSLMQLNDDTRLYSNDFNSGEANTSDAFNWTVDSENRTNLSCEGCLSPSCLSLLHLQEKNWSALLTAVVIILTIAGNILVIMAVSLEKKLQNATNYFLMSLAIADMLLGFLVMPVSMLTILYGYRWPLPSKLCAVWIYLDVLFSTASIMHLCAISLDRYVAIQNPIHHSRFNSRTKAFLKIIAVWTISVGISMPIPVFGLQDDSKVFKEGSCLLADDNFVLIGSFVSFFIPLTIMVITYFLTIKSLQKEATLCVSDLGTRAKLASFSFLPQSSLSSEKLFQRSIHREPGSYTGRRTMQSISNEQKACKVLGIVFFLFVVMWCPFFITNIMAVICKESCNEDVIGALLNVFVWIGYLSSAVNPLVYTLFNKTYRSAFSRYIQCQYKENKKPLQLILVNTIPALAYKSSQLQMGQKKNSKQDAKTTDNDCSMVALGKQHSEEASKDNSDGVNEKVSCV
Chain of Beta-2 adrenergic receptor (Homo sapiens) (P07550 whole entry, looked up): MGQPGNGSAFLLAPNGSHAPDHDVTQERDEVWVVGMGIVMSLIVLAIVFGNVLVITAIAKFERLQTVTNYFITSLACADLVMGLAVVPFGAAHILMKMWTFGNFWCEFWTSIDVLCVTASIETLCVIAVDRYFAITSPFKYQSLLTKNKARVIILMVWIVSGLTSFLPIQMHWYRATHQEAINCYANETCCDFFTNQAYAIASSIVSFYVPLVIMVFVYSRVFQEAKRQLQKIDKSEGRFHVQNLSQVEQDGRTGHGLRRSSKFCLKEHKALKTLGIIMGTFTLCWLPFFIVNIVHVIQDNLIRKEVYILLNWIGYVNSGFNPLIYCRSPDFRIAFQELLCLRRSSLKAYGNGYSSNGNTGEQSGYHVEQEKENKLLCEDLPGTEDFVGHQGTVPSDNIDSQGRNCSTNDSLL
Chain of Gonadotropin-releasing hormone receptor (Homo sapiens) (P30968 whole entry, looked up): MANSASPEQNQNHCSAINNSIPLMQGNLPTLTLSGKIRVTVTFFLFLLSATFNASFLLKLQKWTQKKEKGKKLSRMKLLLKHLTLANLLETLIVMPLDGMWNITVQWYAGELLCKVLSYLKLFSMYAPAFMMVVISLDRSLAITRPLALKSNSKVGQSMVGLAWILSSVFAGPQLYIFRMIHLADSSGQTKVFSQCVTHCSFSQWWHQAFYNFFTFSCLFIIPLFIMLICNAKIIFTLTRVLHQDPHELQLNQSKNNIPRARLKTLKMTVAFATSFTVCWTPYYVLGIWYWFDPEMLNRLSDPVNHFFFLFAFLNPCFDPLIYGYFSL
Chain of Muscarinic acetylcholine receptor M1 (Homo sapiens) (P11229 whole entry, looked up): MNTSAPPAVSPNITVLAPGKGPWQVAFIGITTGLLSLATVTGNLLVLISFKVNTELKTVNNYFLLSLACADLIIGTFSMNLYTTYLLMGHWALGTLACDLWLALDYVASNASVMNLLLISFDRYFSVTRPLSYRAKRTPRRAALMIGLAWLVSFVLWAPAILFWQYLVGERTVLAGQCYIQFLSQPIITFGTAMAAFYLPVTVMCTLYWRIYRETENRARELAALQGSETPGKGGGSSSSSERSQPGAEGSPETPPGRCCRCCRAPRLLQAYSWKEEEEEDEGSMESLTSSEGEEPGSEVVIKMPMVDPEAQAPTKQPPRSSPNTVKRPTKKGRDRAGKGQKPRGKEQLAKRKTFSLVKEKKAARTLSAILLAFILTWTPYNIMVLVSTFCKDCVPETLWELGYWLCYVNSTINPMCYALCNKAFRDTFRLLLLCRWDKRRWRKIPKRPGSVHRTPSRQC

SMILES	Potency [1]	Potency [2]	Potency [3]	Potency [4]	Potency [5]	Potency [6]	Potency [7]	Potency [8]	Potency [9]	Potency [10]	Potency [11]	Potency [12]	Potency [13]	Potency [14]	Potency [15]	Potency [16]	Potency [17]	Potency [18]	Potency [19]	Potency [20]
O=Nc1ccc(O)cc1	inactive	inactive	inactive	inactive	inactive	inactive	inactive	inactive	inactive	inactive	inactive	inactive	inactive	inactive	inactive	–	–	–	–	–
O=C1CCCC1	inactive	inactive	inactive	inactive	–	inactive	inactive	inactive	–	inactive	inactive	inactive	–	inactive	inactive	inactive	inactive	inactive	inactive	inactive
C=CN1CCCC1=O	inactive	inactive	inactive	inactive	–	inactive	inactive	inactive	inactive	inactive	inactive	inactive	–	inactive	inactive	inactive	inactive	inactive	inactive	inactive
CCCCCCCCCCCCCCCCCC(=O)OCC(O)CO (stereo not drawn)	inactive	inactive	inactive	inactive	inactive	inactive	–	inactive	inactive	inactive	inactive	inactive	inactive	inactive	inactive	–	–	–	inactive	inactive
O=C(C1CCCCC1)N1CC(=O)N2CCc3ccccc3C2C1 (stereo not drawn)	inactive	inactive	inactive	inactive	inactive	–	–	–	–	–	–	–	–	inactive	inactive	–	–	–	–	–
CCn1cc(C(=O)O)c(=O)c2ccc(C)nc21	inactive	inactive	inactive	inactive	inactive	–	–	inactive and 3.34 µM (active)	–	inactive	–	inactive	inactive	inactive	inactive	–	inactive	–	inactive	–
O=C(O)C1=NN(c2ccc(S(=O)(=O)O)cc2)C(=O)C1	inactive	inactive	inactive	inactive	–	inactive	inactive	inactive	–	inactive	–	inactive	inactive	inactive	inactive	inactive	inactive	inactive	inactive	inactive
